Among the test systems are NCI-H23 lung; NCI-H226 lung; NCI-H322M lung; HOP-62 NSCLC; NCI-H460 lung; HOP-92 NSCLC; NCI-H522 lung; A549/ATCC NSCLC; 786-0 renal; COLO 205 colon; DU-145 prostate; K-562 leukemia; MALME-3M melanoma; MDA-MB-231 breast; RXF 393 renal; SF-268 CNS; SF-295 CNS; SF-539 CNS; UACC-257 melanoma; M14 melanoma.
Holding throughout (test): NCI-60 one-dose screen, 48 h (100 = growth as untreated, 0 = no growth, -100 = all killed)
Common to all, as to details: 10 µM unless noted

This is part of a sample that, as a whole, favours compounds with a hit. Of some 83,000 tested, about 20% had one in any assay.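 48-hour exposure, single concentration, 96-well plates; percent growth endpoint where 0 means no net growth. Active: below 10.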 Unmarked numbers belong to inactive results. Calls of active or inactive are those of the source.

`CC(C)CSc1nc(Nc2ccccc2)c(C#N)c(-c2ccc(F)cc2)n1`: the growth in the assay with NCI-H23 lung is 38.7%; in the assay with NCI-H226 lung it was 6.87% (active); with NCI-H322M lung, 27.9%; in the assay on HOP-62 NSCLC, 7.29% (active); in the assay on NCI-H460 lung, 3.5% (active); with HOP-92 NSCLC it was -47.6% (active). For the same molecule, the growth is 59.1% with NCI-H522 lung; 21.4% with A549/ATCC NSCLC; -45.6% (active) in the assay with 786-0 renal; 20.3% in the assay with COLO 205 colon; 75.9% with DU-145 prostate; 50.7% in the assay on K-562 leukemia. The growth in the assay with MALME-3M melanoma was -5.57% (active); in the assay with MDA-MB-231 breast, -3.62% (active); with RXF 393 renal, 2.42% (active); in the assay on SF-268 CNS, 37.7%; in the assay on SF-295 CNS, 16.2%; in the assay on SF-539 CNS, 22.4%. The results for the growth with UACC-257 melanoma and in the assay on M14 melanoma were 66.2% and 31.6%, respectively.

On to `O=S(=O)(Nc1nccs1)c1ccc(Nc2nc(-c3ccncc3)cs2)cc1`, for which the growth was 108% in the assay with NCI-H23 lung; 102% in the assay on NCI-H226 lung; 126% in the assay on NCI-H322M lung; 93.8% in the assay on HOP-62 NSCLC; 99.3% in the assay with NCI-H460 lung; 96.9% in the assay with HOP-92 NSCLC. Moreover, the growth is 97.6% in the assay with NCI-H522 lung; 104% with A549/ATCC NSCLC; 97.8% in the assay with 786-0 renal; 93.2% in the assay with COLO 205 colon; 106% with DU-145 prostate; 109% in the assay with K-562 leukemia. The growth with MALME-3M melanoma was 113%; in the assay with MDA-MB-231 breast, 105%; in the assay with RXF 393 renal, 110%; in the assay with SF-268 CNS it was 107%; in the assay with SF-295 CNS it was 120%; in the assay on SF-539 CNS, 88.2%. The growth in the assay with UACC-257 melanoma is 109%; in the assay on M14 melanoma, 103%.

As to `CCSc1nc(Cl)c(C#N)c(-c2ccc(F)cc2)n1`, the growth is 95.6% with NCI-H23 lung; 94.3% with NCI-H226 lung; 92% in the assay with NCI-H322M lung; 106% in the assay with HOP-62 NSCLC; 103% in the assay with NCI-H460 lung; 99% with HOP-92 NSCLC. The growth was 92.8% in the assay with NCI-H522 lung; 87.3% with A549/ATCC NSCLC; 98.9% with 786-0 renal; 106% in the assay on COLO 205 colon; 104% with DU-145 prostate; 37.7% in the assay on K-562 leukemia. The growth with MALME-3M melanoma is 106%; in the assay on MDA-MB-231 breast, 105%; in the assay with RXF 393 renal, 103%; in the assay on SF-268 CNS, 94.9%; in the assay with SF-295 CNS, 97.7%; in the assay with SF-539 CNS, 92.7%. Besides, the growth in the assay on UACC-257 melanoma is 93.8%; with M14 melanoma it was 82.3%.

`O=[N+]([O-])c1cccc(CN(Cc2cccc([N+](=O)[O-])c2O)c2ccccc2)c1O`: the growth is 58.4% in the assay on NCI-H23 lung; 83.2% in the assay on NCI-H226 lung; 60.1% in the assay with NCI-H322M lung; 78.4% with HOP-62 NSCLC; 80.1% with NCI-H460 lung; 54.5% with HOP-92 NSCLC. Besides, the growth in the assay on NCI-H522 lung was 63.9%; in the assay on A549/ATCC NSCLC, 71%; with 786-0 renal, 51.1%; with COLO 205 colon it was 78%; in the assay on DU-145 prostate, 94.3%; with K-562 leukemia, 60.5%. For the same molecule, the growth was 87.2% with MALME-3M melanoma; 68.8% with MDA-MB-231 breast; 88.6% with RXF 393 renal; 89.4% with SF-268 CNS; 66.6% with SF-295 CNS; 94.7% in the assay on SF-539 CNS. Besides, the values for the growth with UACC-257 melanoma and in the assay on M14 melanoma were 93.3% and 67.6%, respectively.

For the molecule `C=C(C)[C@@H]1CC[C@]2(C(=O)O)CC[C@]3(C)[C@H](CC[C@@H]4[C@@]5(C)C[C@@H](CC#Cc6ccccc6)C(=O)C(C)(C)[C@@H]5CC[C@]43C)[C@@H]12`, the growth is 25.2% with NCI-H23 lung; 28.5% in the assay on NCI-H226 lung; 31.9% in the assay on NCI-H322M lung; 32.5% with HOP-62 NSCLC; 24.1% with NCI-H460 lung; 48.2% in the assay with HOP-92 NSCLC. The growth in the assay on NCI-H522 lung is 11.6%; with A549/ATCC NSCLC, 25.3%; in the assay on 786-0 renal, 35.3%; in the assay on COLO 205 colon, 20.8%; in the assay with DU-145 prostate, 37.3%; in the assay on K-562 leukemia it was 16.9%. Moreover, the growth with MALME-3M melanoma is 38.1%; with MDA-MB-231 breast it was 55.3%; with RXF 393 renal, 71.5%; in the assay with SF-268 CNS, 50%; in the assay on SF-295 CNS, 34.8%; in the assay with SF-539 CNS, 49.1%. Besides, the growth in the assay with UACC-257 melanoma is 60.5%; with M14 melanoma, 36.5%.

`Oc1ccc(CNNc2ccnc3c(O)cccc23)c2cccnc12`: the growth with NCI-H23 lung was 31.6%; with NCI-H226 lung it was 86.7%; in the assay with NCI-H322M lung, 47.8%; in the assay with HOP-62 NSCLC, 25.2%; in the assay on NCI-H460 lung, 12.3%; in the assay with HOP-92 NSCLC, 54.3%. For the same molecule, the growth with NCI-H522 lung was 13%; in the assay with A549/ATCC NSCLC, 26.5%; with 786-0 renal it was 39%; in the assay on COLO 205 colon, 64.8%; in the assay with DU-145 prostate, 43.4%; with K-562 leukemia it was 9.71% (active). The growth in the assay on MALME-3M melanoma is 66.7%; with MDA-MB-231 breast, 37.4%; in the assay on RXF 393 renal, 59.6%; in the assay with SF-268 CNS, 37.6%; in the assay on SF-295 CNS, 17.7%; in the assay on SF-539 CNS, 32.2%. The figures for the growth in the assay on UACC-257 melanoma and with M14 melanoma were 38.3% and 30.9%, respectively.

Turning to `COc1ccc(/C(=N\O)c2cc(C)c(OC)c(C)c2)cc1O`, the growth with NCI-H23 lung is 45.9%; in the assay on NCI-H226 lung it was 60.6%; with NCI-H322M lung, 48.3%; in the assay on HOP-62 NSCLC, 39.8%; with NCI-H460 lung, 9.22% (active); with HOP-92 NSCLC it was 54.1%. In addition, the growth in the assay on NCI-H522 lung is -11.4% (active); in the assay on A549/ATCC NSCLC it was 22.2%; in the assay on 786-0 renal it was 35.3%; with COLO 205 colon, -38% (active); with DU-145 prostate, 29.4%; with K-562 leukemia it was 12%. The growth was 67% in the assay with MALME-3M melanoma; 24.8% with MDA-MB-231 breast; 62.9% in the assay with RXF 393 renal; 30.4% with SF-268 CNS; 29.7% in the assay on SF-295 CNS; 2.65% (active) in the assay with SF-539 CNS. The growth is 70% with UACC-257 melanoma and 13.6% in the assay on M14 melanoma.

In the case of `C#Cc1cccc(Nc2ncnc3ccc(NC(=O)c4ccccc4)cc23)c1`, the growth was 86.9% with NCI-H23 lung; 85.9% in the assay with NCI-H226 lung; 21.7% with NCI-H322M lung; 102% in the assay on HOP-62 NSCLC; 76.8% in the assay with NCI-H460 lung; 65% in the assay with HOP-92 NSCLC. The growth with NCI-H522 lung is 53.5%; in the assay on A549/ATCC NSCLC, 70.9%; in the assay on 786-0 renal it was 76.7%; in the assay with COLO 205 colon, 99.7%; in the assay on DU-145 prostate, 50.9%; with K-562 leukemia it was 63.6%. Further, the growth in the assay with MALME-3M melanoma was 104%; with MDA-MB-231 breast, 95.6%; with RXF 393 renal, 58.5%; in the assay on SF-268 CNS it was 74.7%; in the assay on SF-295 CNS it was 89.7%; in the assay with SF-539 CNS, 90.5%. Further, the values for the growth in the assay with UACC-257 melanoma and in the assay on M14 melanoma were 99.6% and 90.6%, respectively.

Values taken from PubChem BioAssay (NCI).
